Laboratory results from PubChem BioAssay (NCATS).
Inconclusive results are not listed. Activity calls are given as the source filed them. Calls follow the shape of the dose curve; as a rule, active = well fitted curve in the direction sought with a large enough effect; inconclusive = small, poorly fitted or top-dose-only effect, or another doubt; inactive = no such curve, though single readings can be large; an effect the other way counts as inactive or inconclusive.

What was measured:
Es-2 = experiment: Primary qHTS to identify gynecologic anti-cancer compounds using libraries of approved drugs and bioactive compounds (AID 1345084); settings: Gynecologic cancer cell panel viability, ATPlite luminescence, 48 h; series mostly up to 57.5 µM; also: nearly all actives have a fitted effect of over 55% in size
Outline: (§1)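 Cytotoxicity screen measuring ATP content by luciferase luminescence. Each compound is applied at five concentrations for 48 h at 37 C with 5% CO2.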

HeLa = experiment: as above; settings: Gynecologic cancer cell panel viability, ATPlite luminescence, 48 h; series mostly up to 57.5 µM
Outline: as §1

Hek293T = experiment: as above; settings: Gynecologic cancer cell panel viability, ATPlite luminescence, 48 h, control line for the selectivity index; series mostly up to 57.5 µM
Outline: as §1

JEG-3 = experiment: as above; settings: Gynecologic cancer cell panel viability, ATPlite luminescence, 48 h; series mostly up to 57.5 µM
Outline: as §1

OV90 = experiment: as above; settings: Gynecologic cancer cell panel viability, ATPlite luminescence, 48 h; series mostly up to 57.5 µM
Outline: as §1

PA-1 = experiment: as above; settings: Gynecologic cancer cell panel viability, ATPlite luminescence, 48 h; series mostly up to 57.5 µM
Outline: as §1

SKOV3 = experiment: as above; settings: Gynecologic cancer cell panel viability, ATPlite luminescence, 48 h; series mostly up to 57.5 µM
Outline: as §1

Tov-21-G = experiment: as above; settings: Gynecologic cancer cell panel viability, ATPlite luminescence, 48 h; series mostly up to 57.5 µM
Outline: as §1

Tov112D = experiment: as above; settings: Gynecologic cancer cell panel viability, ATPlite luminescence, 48 h; series mostly up to 57.5 µM
Outline: as §1

[1] = Drug repurposing screens with cells derived from glioblastoma tumor samples (AID 1345199); settings: GBM patient neurospheres viability, ATP luminescence, 48 h; also: nearly all actives have a fitted effect of over 40% in size; also: potency is read from the fitted curve at half-maximal effect
Outline: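 Primary testing used CD133+ neurospheres from four GBM patients, seven concentrations, 48 h exposure and ATP-based viability; confirmation added three slower-growing patient lines.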

[2] = at 46.1 µM (top of the series), tumour line C
[3] = at 45.9 µM (top of the series), tumour line B
[4] = at 45.9 µM (top of the series), tumour line D
% is scaled to controls: 0 for no effect and ±100 for the full control effect.

CCC(C(=O)OCCOCCN(CC)CC)c1ccccc1 (centres undefined)
inactive: Potency (Es-2) | Potency (HeLa) | Potency (Hek293T) | Potency (JEG-3) | Potency (OV90) | Potency (PA-1) | Potency (SKOV3) | Potency (Tov-21-G) | Potency (Tov112D) | activity, negative = cell killing [1, 2] -29.9%
active: Potency ([1]; tumour line A) 14.1 µM

CO[C@]12C[C@@H](COC(=O)c3cncc(Br)c3)CN(C)[C@@H]1Cc1cn(C)c3cccc2c13
inactive: Potency (Es-2) | Potency (HeLa) | Potency (Hek293T) | Potency (JEG-3) | Potency (OV90) | Potency (PA-1) | Potency (SKOV3) | Potency (Tov-21-G) | Potency (Tov112D) | activity, negative = cell killing [1, 3] -27.1% | activity, negative = cell killing [1, 4] -16.6% | activity, negative = cell killing [1, 2] -7.09%

C=C1c2cccc(O)c2C(O)=C2C(=O)[C@]3(O)C(O)=C(C(N)=O)C(=O)[C@@H](N(C)C)[C@@H]3[C@@H](O)[C@H]12
inactive: Potency (Es-2) | Potency (HeLa) | Potency (Hek293T) | Potency (JEG-3) | Potency (OV90) | Potency (PA-1) | Potency (SKOV3) | Potency (Tov-21-G) | Potency (Tov112D) | activity, negative = cell killing ([1]; at 20 µM (top of the series), tumour line C) -24.5% | activity, negative = cell killing ([1]; at 21.2 µM (top of the series), tumour line B) -7.73%

O=C1OC2(c3ccccc31)c1cc(Br)c(O)c(Br)c1Oc1c2cc(Br)c(O)c1Br
inactive: Potency (Es-2) | Potency (HeLa) | Potency (Hek293T) | Potency (JEG-3) | Potency (OV90) | Potency (PA-1) | Potency (SKOV3) | Potency (Tov-21-G) | Potency (Tov112D) | activity, negative = cell killing [1, 3] -12.6% | activity, negative = cell killing [1, 4] -6.67% | activity, negative = cell killing [1, 2] -34.7%

Cc1cccc(C)c1NC(=O)CN1CCCC1
inactive: Potency (Es-2) | Potency (HeLa) | Potency (Hek293T) | Potency (JEG-3) | Potency (OV90) | Potency (PA-1) | Potency (SKOV3) | Potency (Tov-21-G) | Potency (Tov112D) | activity, negative = cell killing [1, 3] -9.15% | activity, negative = cell killing [1, 4] 5.92% | activity, negative = cell killing [1, 2] -8.15%

CC(C)Nc1cccnc1N1CCN(C(=O)c2cc3cc(NS(C)(=O)=O)ccc3[nH]2)CC1
inactive: Potency (Es-2) | Potency (HeLa) | Potency (Hek293T) | Potency (JEG-3) | Potency (OV90) | Potency (PA-1) | Potency (SKOV3) | Potency (Tov-21-G) | Potency (Tov112D) | activity, negative = cell killing [1, 3] -14.1% | activity, negative = cell killing [1, 4] 0.603%

CCCCCCCCCCCCCCC[C@H](O)[C@@H](N)CO
inactive: Potency (Es-2) | Potency (HeLa) | Potency (Hek293T) | Potency (JEG-3) | Potency (OV90) | Potency (PA-1) | Potency (SKOV3) | Potency (Tov-21-G) | Potency (Tov112D)

CCOC(=O)c1ccc(N)cc1
active: Potency ([1]; tumour line B) 14.1 µM
inactive: Potency (Es-2) | Potency (HeLa) | Potency (Hek293T) | Potency (JEG-3) | Potency (OV90) | Potency (PA-1) | Potency (SKOV3) | Potency (Tov-21-G) | Potency (Tov112D) | activity, negative = cell killing ([1]; at 21.2 µM (top of the series), tumour line D) -25.1%

Cn1c(=O)c2[nH]c(Br)nc2n(C)c1=O
inactive: Potency (Es-2) | Potency (HeLa) | Potency (Hek293T) | Potency (JEG-3) | Potency (OV90) | Potency (PA-1) | Potency (SKOV3) | Potency (Tov-21-G) | Potency (Tov112D) | activity, negative = cell killing [1, 3] -10.3% | activity, negative = cell killing [1, 4] -8.55% | activity, negative = cell killing [1, 2] -9.05%

C[C@]12CCC(=O)C=C1C=C[C@@H]1[C@@H]2CC[C@@]2(C)[C@H]1CC[C@@]21CCC(=O)O1
inactive: Potency (Es-2) | Potency (HeLa) | Potency (Hek293T) | Potency (JEG-3) | Potency (OV90) | Potency (PA-1) | Potency (SKOV3) | Potency (Tov-21-G) | Potency (Tov112D) | activity, negative = cell killing [1, 3] -20%

CC(=O)O[C@]1(C(C)=O)CC[C@H]2[C@@H]3C=C(Cl)C4=CC(=O)CC[C@]4(C)[C@H]3CC[C@@]21C
inactive: Potency (Es-2) | Potency (HeLa) | Potency (Hek293T) | Potency (JEG-3) | Potency (OV90) | Potency (PA-1) | Potency (SKOV3) | Potency (Tov-21-G) | Potency (Tov112D) | activity, negative = cell killing [1, 3] -21.1%

CCCCCCCCOc1ccc(C(=O)c2ccccc2)c(O)c1
inactive: Potency (Es-2) | Potency (HeLa) | Potency (Hek293T) | Potency (JEG-3) | Potency (OV90) | Potency (PA-1) | Potency (SKOV3) | Potency (Tov-21-G) | Potency (Tov112D) | activity, negative = cell killing [1, 3] -18.7% | activity, negative = cell killing [1, 4] -9.16% | activity, negative = cell killing [1, 2] -24.6%

CCCCC(CC)COC(=O)c1ccc(N(C)C)cc1 (centres undefined)
inactive: Potency (Es-2) | Potency (HeLa) | Potency (Hek293T) | Potency (JEG-3) | Potency (OV90) | Potency (PA-1) | Potency (SKOV3) | Potency (Tov-21-G) | Potency (Tov112D) | activity, negative = cell killing [1, 3] -7.11% | activity, negative = cell killing [1, 4] -11.8% | activity, negative = cell killing [1, 2] -2.69%

CCc1cc(Cl)c(OC)c(C(=O)NC[C@@H]2CCCN2CC)c1O
inactive: Potency (Es-2) | Potency (HeLa) | Potency (Hek293T) | Potency (JEG-3) | Potency (OV90) | Potency (PA-1) | Potency (SKOV3) | Potency (Tov-21-G) | Potency (Tov112D)

C#C[C@]1(O)CC[C@H]2[C@@H]3[C@H](C)CC4=C(CCC(=O)C4)[C@H]3CC[C@@]21C
inactive: Potency (Es-2) | Potency (HeLa) | Potency (Hek293T) | Potency (JEG-3) | Potency (OV90) | Potency (PA-1) | Potency (SKOV3) | Potency (Tov-21-G) | Potency (Tov112D) | activity, negative = cell killing [1, 3] -14.2%
active: Potency ([1]; tumour line A) 31.6 µM

COc1cc(C(=O)N2CCCCCCC2)cc(OC)c1OC
inactive: Potency (Es-2) | Potency (HeLa) | Potency (Hek293T) | Potency (JEG-3) | Potency (OV90) | Potency (PA-1) | Potency (SKOV3) | Potency (Tov-21-G) | Potency (Tov112D) | activity, negative = cell killing [1, 3] -16.1% | activity, negative = cell killing [1, 4] -20.1%

CN1CCN(c2c(F)cc3c(=O)c(C(=O)O)cn4c3c2SCC4)CC1
inactive: Potency (Es-2) | Potency (HeLa) | Potency (Hek293T) | Potency (JEG-3) | Potency (OV90) | Potency (PA-1) | Potency (SKOV3) | Potency (Tov-21-G) | Potency (Tov112D) | activity, negative = cell killing [1, 3] -10.6% | activity, negative = cell killing [1, 2] -19.6%

COc1ccc(/C=N/NC(=O)c2ccncc2)cc1OC
inactive: Potency (Es-2) | Potency (HeLa) | Potency (Hek293T) | Potency (JEG-3) | Potency (OV90) | Potency (PA-1) | Potency (SKOV3) | Potency (Tov-21-G) | Potency (Tov112D) | activity, negative = cell killing [1, 3] -3.24% | activity, negative = cell killing [1, 4] -6.28% | activity, negative = cell killing [1, 2] -25%
